Measured values reported in PubChem BioAssay (NCI).
Compounds without any hit were thinned out: in the full panel of roughly 83,000, 20% have a hit.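 Activity criterion: percent growth below 10, measured after cells in 96-well plates were exposed to a single compound concentration for 48 hours.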 Active and inactive are the calls of the source.

Legend:
Test in all cases: NCI-60 one-dose screen, 48 h (100 = growth as untreated, 0 = no growth, -100 = all killed)
[1] = test system: HT29 colon; conditions: 10 µM unless noted
[2] = test system: SNB-75 CNS; conditions: 10 µM
[3] = test system: SNB-19 CNS; conditions: 10 µM unless noted
[4] = test system: U251 CNS; conditions: 10 µM unless noted
[5] = test system: PC-3 prostate; conditions: 10 µM unless noted
[6] = test system: SK-MEL-5 melanoma; conditions: 10 µM unless noted
[7] = test system: UACC-62 melanoma; conditions: 10 µM unless noted
[8] = test system: LOX IMVI melanoma; conditions: 10 µM unless noted
[9] = test system: SK-MEL-28 melanoma; conditions: 10 µM unless noted
[10] = test system: SK-MEL-2 melanoma; conditions: 10 µM unless noted
[11] = test system: SN12C renal; conditions: 10 µM unless noted
[12] = test system: TK-10 renal; conditions: 10 µM unless noted
[13] = test system: ACHN renal; conditions: 10 µM unless noted
[14] = test system: CAKI-1 renal; conditions: 10 µM unless noted
[15] = test system: A498 renal; conditions: 10 µM unless noted
[16] = test system: CCRF-CEM leukemia; conditions: 10 µM unless noted
[17] = test system: MOLT-4 leukemia; conditions: 10 µM unless noted
[18] = test system: UO-31 renal; conditions: 10 µM unless noted
[19] = test system: EKVX NSCLC; conditions: 10 µM unless noted
[20] = test system: HCT-15 colon; conditions: 10 µM unless noted

Measured: growth

C=C1C(=O)O[C@H]2[C@H]1CC/C(COC(=O)NCc1ccccc1OC)=C\CC[C@@]1(C)O[C@@H]21
inactive: [2] 77.4% | [3] 57.6% | [4] 74.8% | [5] 52.4% | [6] 92.8% | [7] 23.4% | [9] 47.5% | [10] 60.6% | [11] 23.4% | [12] 20.6% | [14] 13.7% | [15] 67.1%
active: [1] -3.76% | [8] 5.34% | [13] 6.65% | [16] 6.8%

COc1ccc(-c2cnnn2-c2nonc2-n2cccc2)cc1OC
inactive: [1] 12.3% | [2] 51.3% | [4] 56.8% | [5] 61.2% | [6] 55.6% | [7] 54.1% | [8] 44.2% | [9] 67.8% | [10] 38% | [11] 68.5% | [12] 69.6% | [14] 42.9% | [15] 56.3% | [16] 54.7% | [17] 18.1%

N#Cc1ccc(N2Cc3ccccc3OC3=C2C(=O)c2c(O)ccc(O)c2C3=O)cc1
inactive: [2] 76% | [3] 27.6% | [4] 10.2% | [6] 59.9% | [15] 93.4%
active: [1] -62.4% | [5] -25.6% | [7] -26.3% | [9] -32.2% | [10] -24% | [11] -32.9% | [18] -80.5% | [12] -84.4% | [13] -59.9% | [14] 2.96% | [16] -8.98%

CC(C)(C)N1CCC1C(N)=O (configuration not stated)
inactive: [1] 109% | [2] 89.3% | [3] 99.4% | [5] 95.3% | [6] 107% | [7] 91.5% | [9] 114% | [10] 159% | [19] 92.2% | [11] 104% | [18] 131% | [12] 91.8% | [14] 83% | [15] 136% | [16] 93% | [17] 120%

CCN(CC)c1ccc(C(=N)c2ccc(N(CC)CC)cc2)cc1
active: [1] -10.5% | [2] -34.3% | [3] 4.23% | [5] 3.06% | [6] -100% | [7] -64.6% | [9] -39.9% | [10] -66.6% | [11] 0.751% | [18] -33.6% | [14] -9.36% | [15] -44.3%
inactive: [19] 12.4% | [12] 10% | [16] 12.1%

CCCCCCCC/C=C/CCCCCCCC1=NC(C)(C)CN1C(C)(C)CO
active: [1] -57.8% | [4] -68.1% | [6] 4.8% | [7] -25.3% | [8] -100% | [9] -63.9% | [16] 3.32% | [17] -22.6%
inactive: [2] 38.5% | [3] 57.9% | [5] 44.9% | [10] 51.3% | [19] 66.2% | [11] 48.7% | [18] 44.5% | [12] 62.1% | [13] 21.6% | [14] 42.3% | [15] 88.8%

O=C1C2(c3ccccc3)C(c3ccccc3)=C(c3ccccc3)C1(c1ccccc1)C1CC=CC12 (configuration not stated)
inactive: [1] 81.8% | [2] 83.4% | [3] 85.5% | [4] 89.4% | [5] 48.8% | [6] 85.8% | [7] 78.3% | [8] 85% | [9] 108% | [10] 82.6% | [11] 86.1% | [18] 61.6% | [12] 118% | [13] 86.7% | [14] 52.6% | [15] 89.2% | [16] 84.2% | [17] 84.4%

C=C1CCC2C(C)(CO)C(O)CCC2(C)C1C/C=C1/C(=O)OCC1O/C=C/c1ccccc1 (configuration not stated)
inactive: [1] 56.6% | [3] 95.3% | [4] 83.8% | [5] 58.6% | [6] 82.1% | [7] 65.2% | [8] 36.8% | [9] 93.3% | [10] 72.7% | [19] 103% | [11] 73.8% | [18] 69.1% | [12] 119% | [13] 87.2% | [14] 77.1% | [15] 86.4% | [16] 10.7% | [17] 21.2%

CCOC(=O)NNC(=S)Nc1ccccc1
inactive: [1] 105% | [2] 95.2% | [3] 97.9% | [4] 101% | [5] 100% | [6] 100% | [7] 95.5% | [8] 100% | [9] 106% | [10] 116% | [11] 99% | [18] 89.4% | [13] 105% | [14] 92.3% | [15] 95.1% | [16] 106% | [17] 106%

COc1ccc2[nH]c(C(=O)OCc3ccc4c(Cl)cc(Cl)c(O)c4n3)cc2c1
active: [1] -80.3% | [2] -32.4% | [4] 7.6% | [5] -55.5% | [6] -30.5% | [7] -89.4% | [8] -93.1% | [10] -11.4% | [11] -75.6% | [18] -100% | [12] -98.1% | [13] -99.8% | [14] -99.5% | [16] -9.99% | [17] -18.5%
inactive: [3] 53.2% | [15] 10.5%

Clc1ccccc1-c1nc2ccccc2[nH]1
inactive: [1] 103% | [2] 84.1% | [3] 90% | [5] 94.4% | [6] 102% | [7] 98.2% | [9] 113% | [10] 116% | [19] 90.3% | [11] 116% | [18] 95.1% | [12] 121% | [15] 110% | [16] 91% | [17] 110%

c1cc2[nH]ncc2cc1-c1nc2ccc3[nH]ncc3c2c2c1CCC2
active: [15] -3.31%
inactive: [1] 37.9% | [2] 34.9% | [3] 69.5% | [4] 43.6% | [5] 54.5% | [6] 56.6% | [7] 15.4% | [8] 40.4% | [10] 19% | [11] 63.9% | [18] 38% | [12] 30.8% | [13] 23.8% | [14] 23.3% | [16] 30.2% | [17] 20.9%

Cn1c2ccc(Br)cc2c2c3c(c4c5ccccc5[nH]c4c21)C(=O)N(O)C3=O
active: [1] -76.4% | [2] -86.9% | [3] -35.8% | [4] -71% | [5] -43.9% | [6] -97.8% | [7] -72.3% | [8] -80.9% | [10] -74.4% | [11] -71.9% | [18] -95.4% | [12] -72.2% | [13] -66.3% | [14] -76.6% | [15] -43.7% | [16] -16% | [17] -28%

Cc1cc(C(C)(C)C)ccc1S
inactive: [1] 97.5% | [2] 91.4% | [3] 105% | [4] 109% | [5] 85.6% | [6] 111% | [7] 98.6% | [8] 103% | [9] 104% | [10] 93.4% | [19] 123% | [11] 100% | [18] 90.3% | [12] 107% | [14] 93.1% | [15] 92.8% | [16] 96% | [17] 81.3%

O=C1Nc2ccc(Cl)cc2C12Nc1cc(Cl)ccc1S2 (configuration not stated)
inactive: [20] 87% | [3] 94.8% | [4] 85.8% | [5] 51.8% | [6] 70.9% | [7] 71.5% | [8] 77.9% | [9] 110% | [10] 105% | [19] 73.3% | [11] 90.1% | [18] 57.4% | [12] 111% | [13] 104% | [14] 112% | [15] 118% | [16] 97.3% | [17] 38.3%

CCOC(=O)c1ccc2c(c1)c1c(C)c3cccnc3c(C)c1n2C
inactive: [1] 47.4% | [2] 68% | [3] 56.4% | [4] 48.1% | [5] 58.3% | [6] 69.9% | [7] 49.2% | [8] 22.9% | [9] 85.3% | [10] 96% | [11] 33.8% | [18] 32% | [12] 87.8% | [13] 29.8% | [14] 30.9% | [15] 83.4% | [16] 47.9% | [17] 21.4%

COc1ccc(-c2c(N)n[nH]c2-c2cc(OC)c3c(c2)OCCO3)cc1
inactive: [1] 29.7% | [2] 57.4% | [3] 84.9% | [4] 77.6% | [5] 66.9% | [6] 69.8% | [7] 71% | [8] 69.8% | [9] 80.7% | [10] 64.8% | [11] 88.7% | [18] 92% | [12] 71.3% | [14] 70.3% | [15] 71.4% | [16] 73.7% | [17] 61.3%
